PubChem BioAssay (NCATS)
Inconclusive results are not listed. Activity calls are given as the source filed them. The call rests on the fitted dose curve; in most records, active means well fitted curve in the direction sought with a large enough effect; inconclusive means small, poorly fitted or top-dose-only effect, or another doubt; inactive means no such curve, though single readings can be large; an effect the other way counts as inactive or inconclusive.

Columns and labels:
[1] = biological target: Rap guanine nucleotide exchange factor 3 (Homo sapiens) (UniProt O95398); assay: Confirmatory qHTS for antagonist of cAMP-regulated guanine nucleotide exchange factor 3 (EPAC1) (AID 1645880); conditions: EPAC1 Rap1B-BODIPY-GDP exchange, fluorescence; activity, negative = inhibition: at 115 µM (top of the series); further: nearly all actives have a fitted effect of over 55% in size; further: potency means the concentration at half of the fitted maximal effect;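 on activity, negative = inhibition: plate controls were DMSO only for no effect and full effect of the ATA control for full effect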
Chain of Rap guanine nucleotide exchange factor 3 (Homo sapiens) (O95398 whole entry, looked up): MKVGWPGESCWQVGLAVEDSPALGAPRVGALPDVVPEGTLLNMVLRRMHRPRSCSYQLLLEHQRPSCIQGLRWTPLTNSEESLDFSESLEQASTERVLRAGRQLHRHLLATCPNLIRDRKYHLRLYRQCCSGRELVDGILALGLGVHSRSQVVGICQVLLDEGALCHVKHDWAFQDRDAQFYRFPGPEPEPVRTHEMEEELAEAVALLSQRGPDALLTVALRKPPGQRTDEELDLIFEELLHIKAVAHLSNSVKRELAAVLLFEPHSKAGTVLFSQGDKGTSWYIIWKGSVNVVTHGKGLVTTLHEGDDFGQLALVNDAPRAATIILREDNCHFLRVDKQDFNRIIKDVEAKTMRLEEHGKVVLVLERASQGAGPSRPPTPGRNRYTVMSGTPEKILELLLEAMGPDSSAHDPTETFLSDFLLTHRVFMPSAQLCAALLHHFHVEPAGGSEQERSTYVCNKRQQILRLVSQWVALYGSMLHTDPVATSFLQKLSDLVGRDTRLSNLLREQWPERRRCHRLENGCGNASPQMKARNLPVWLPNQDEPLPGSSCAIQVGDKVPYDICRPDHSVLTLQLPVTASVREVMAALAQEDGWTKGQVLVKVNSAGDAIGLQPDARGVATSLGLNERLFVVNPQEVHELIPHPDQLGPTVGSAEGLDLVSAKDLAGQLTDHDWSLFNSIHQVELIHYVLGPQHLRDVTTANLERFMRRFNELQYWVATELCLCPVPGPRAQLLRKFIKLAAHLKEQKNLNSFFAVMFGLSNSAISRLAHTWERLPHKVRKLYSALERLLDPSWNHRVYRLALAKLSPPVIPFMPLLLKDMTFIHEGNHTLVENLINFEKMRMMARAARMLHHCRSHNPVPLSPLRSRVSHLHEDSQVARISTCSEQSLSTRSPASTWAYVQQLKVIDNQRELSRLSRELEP
How it was run: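 Nucleotide exchange uses 100 nM EPAC1, 250 nM RAP1B-BODIPY-GDP and 50 uM GDP, with compounds in a concentration-titration series. After 5 min at room temperature, fluorescence (480 nm ex/540 nm em) is read every 5 min for 30 min. Data are normalized to control ATA and DMSO.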

[2] = biological target: Rap guanine nucleotide exchange factor 4 (Homo sapiens) (UniProt Q8WZA2); assay: Confirmatory qHTS for agonist of cAMP-regulated guanine nucleotide exchange factor 4 (EPAC2) (AID 1645884);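 further: nucleotide exchange releases bodipy-GDP from Rap1 and this lowers its fluorescence; nearly all actives have a fitted effect of over 65% in size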; further: potency means the concentration at half of the fitted maximal effect; on activation: on the % scale 0 is the no-effect control and ±100 the full control effect
Chain of Rap guanine nucleotide exchange factor 4 (Homo sapiens) (Q8WZA2 whole entry, looked up): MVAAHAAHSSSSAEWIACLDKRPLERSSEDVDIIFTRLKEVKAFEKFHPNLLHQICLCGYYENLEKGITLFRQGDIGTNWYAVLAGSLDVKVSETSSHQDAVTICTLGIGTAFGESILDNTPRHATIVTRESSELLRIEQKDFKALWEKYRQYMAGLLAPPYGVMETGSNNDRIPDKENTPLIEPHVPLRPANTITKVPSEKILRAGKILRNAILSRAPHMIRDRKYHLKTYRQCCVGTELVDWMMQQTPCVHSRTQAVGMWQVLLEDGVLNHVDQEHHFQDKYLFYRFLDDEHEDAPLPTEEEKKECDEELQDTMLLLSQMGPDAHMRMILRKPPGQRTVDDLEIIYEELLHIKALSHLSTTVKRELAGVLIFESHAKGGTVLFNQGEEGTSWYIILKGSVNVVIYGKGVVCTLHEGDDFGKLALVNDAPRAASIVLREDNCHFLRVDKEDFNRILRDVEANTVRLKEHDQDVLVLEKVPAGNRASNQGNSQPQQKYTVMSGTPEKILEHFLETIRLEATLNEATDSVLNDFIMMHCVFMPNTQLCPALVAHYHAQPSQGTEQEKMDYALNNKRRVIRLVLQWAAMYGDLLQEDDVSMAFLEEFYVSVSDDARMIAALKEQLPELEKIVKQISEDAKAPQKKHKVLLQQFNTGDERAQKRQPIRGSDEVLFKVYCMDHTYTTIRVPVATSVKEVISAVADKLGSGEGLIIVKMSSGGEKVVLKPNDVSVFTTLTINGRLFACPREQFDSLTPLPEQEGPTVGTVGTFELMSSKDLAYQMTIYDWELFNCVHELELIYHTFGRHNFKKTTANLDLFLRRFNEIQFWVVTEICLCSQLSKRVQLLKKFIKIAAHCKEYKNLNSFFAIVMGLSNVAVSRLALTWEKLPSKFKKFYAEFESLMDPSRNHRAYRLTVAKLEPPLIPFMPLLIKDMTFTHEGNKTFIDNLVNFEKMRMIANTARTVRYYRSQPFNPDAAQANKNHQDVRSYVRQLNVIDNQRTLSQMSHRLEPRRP

[3] = biological target: Rap guanine nucleotide exchange factor 4 (Homo sapiens) (UniProt Q8WZA2); assay: Confirmatory qHTS for antagonist of cAMP-regulated guanine nucleotide exchange factor 4 (EPAC2) (AID 1645885); further: nearly all actives have a fitted effect of over 25% in size; further: potency means the concentration at half of the fitted maximal effect; on activity change, negative = inhibition: on the % scale 0 is the no-effect control and ±100 the full control effect
[4] = biological target: Rap guanine nucleotide exchange factor 3 (Homo sapiens) (UniProt O95398); assay: Counterscreen qHTS for antagonist of cAMP-regulated guanine nucleotide exchange factor 3 (EPAC1) (AID 1645888);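 further: fluorescence loss as bound BODIPY-GDP is released from Rap1B; % of control where 0% means no effect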
How it was run: (§1)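 Rap1B-BODIPY-GDP 250 nM + GDP 50 uM; cpds 7-pt, final 9.74 nM–152 uM (activator mode) or from 7.32 nM upwards (inhibitor mode); RT; FI 480/540 nm at 5 and 30 min, then ± cAMP, reread.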

[5] = biological target: Rap guanine nucleotide exchange factor 3 (Homo sapiens) (UniProt O95398); assay: Counterscreen qHTS for agonist of cAMP-regulated guanine nucleotide exchange factor 3 (EPAC1) (AID 1645889); further: nearly all actives have a fitted effect of over 40% in size; further: potency means the concentration at half of the fitted maximal effect; on activation: % of control where 0% means no effect
How it was run: as §1

[6] = biological target: Tumor susceptibility gene 101 protein (Homo sapiens) (UniProt Q99816); assay: qHTS Assay for Iinhibitors of HIV-1 Budding by Blocking the Interaction of PTAP/TSG101: Hit Validation (AID 651600); further: potency means the concentration at half of the fitted maximal effect; nearly all actives have a fitted effect of over 70% in size
Chain of Tumor susceptibility gene 101 protein (Homo sapiens) (Q99816 whole entry, looked up, the tested form may be a part): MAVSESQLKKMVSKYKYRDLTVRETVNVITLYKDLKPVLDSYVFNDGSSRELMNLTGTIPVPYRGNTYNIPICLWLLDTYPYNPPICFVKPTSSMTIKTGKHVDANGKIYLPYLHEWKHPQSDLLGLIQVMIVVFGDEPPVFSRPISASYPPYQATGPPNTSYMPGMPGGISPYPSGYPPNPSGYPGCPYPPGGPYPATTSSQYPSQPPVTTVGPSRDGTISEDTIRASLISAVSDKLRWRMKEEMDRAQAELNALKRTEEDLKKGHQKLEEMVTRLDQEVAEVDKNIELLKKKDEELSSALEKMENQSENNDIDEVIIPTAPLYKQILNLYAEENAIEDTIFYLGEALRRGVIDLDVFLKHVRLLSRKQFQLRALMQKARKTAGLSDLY
How it was run: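 Fluorescence polarization binding assay: Tsg101 binding domain (10 uM) mixed with compounds and FITC-labeled PTAP peptide (50 nM) in HEPES pH 7.5, 0.15 M NaCl, 0.01% Tween 20, EDTA, TCEP; 20 min at r.t.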

CN(C)c1ccc(/C=C2\SC(=S)N(Nc3ncc(C(F)(F)F)cc3Cl)C2=O)cc1
inactive: Potency [1] | Potency [4]
active: Potency [2] 112 µM | Potency [3] 16.9 µM | Potency [5] 17.8 µM

COc1ccc(C)cc1CN1C(=O)c2ccccc2C1=O
inactive: Potency [1] | activation [2] -0.218% [at 17.1 µM, percent relative to cAMP agonist control] | Potency [3] | activity change, negative = inhibition [4] -7.92% [at 30.8 µM] | activation [5] 12.1% [at 30.8 µM]

N#C/C(=C\c1ccc(N2CCOCC2)o1)c1nc2ccccc2[nH]1
active: Potency [2] 112 µM | Potency [5] 39.8 µM
inactive: Potency [1] | Potency [3] | Potency [4]

COc1ccc(NC(=O)c2c(-c3ccccc3)c(-c3ccccc3)nn(C)c2=O)c(OC)c1
inactive: Potency [1] | Potency [2] | Potency [3] | Potency [4]

CC(C)n1cc(/C=C/c2cc[n+](C)cc2)c2ccccc21
active: Potency [2] 112 µM | Potency [5] 56.2 µM
inactive: Potency [1] | Potency [3] | Potency [4]

CCN(CC)c1ccc2cc(-c3nc(-c4ccccc4)no3)c(=O)oc2c1
active: Potency [2] 31.6 µM | Potency [3] 6.01 µM | Potency [5] 56.2 µM
inactive: Potency [1] | Potency [4]

CCN(CC)c1ccc2cc(C=O)c(=O)oc2c1
active: Potency [5] 12.6 µM
inactive: Potency [1] | activation [2] 6.38% [at 17.1 µM, percent relative to cAMP agonist control] | Potency [3] | activity change, negative = inhibition [4] 96.9% [at 30.8 µM]

O=C(OCCN1C(=O)c2cccc3c(N4CCOCC4)ccc(c23)C1=O)c1ccccc1Cl
active: Potency [5] 11.2 µM
inactive: Potency [1] | activation [2] 17.6% [at 17.1 µM, percent relative to cAMP agonist control] | Potency [3] | activity change, negative = inhibition [4] 1.86% [at 30.8 µM]

CC(C)CCn1c(Oc2ccccc2F)nc2c1c(=O)n(C)c(=O)n2C
inactive: Potency [1] | Potency [2] | Potency [3] | Potency [4] | Potency [5]

CCC(C)n1c(=N)c(C#N)cc2c(=O)n3ccccc3nc21 (stereo unspecified)
inactive: Potency [1] | activation [2] -1.22% [at 17.1 µM, percent relative to cAMP agonist control] | Potency [3] | activity change, negative = inhibition [4] -20.2% [at 30.8 µM] | activation [5] -4.07% [at 30.8 µM]

COc1ccc(N=Cc2c(O)n(-c3cccc(C)n3)c(=O)c3ccccc23)c(OC)c1
inactive: Potency [1] | activation [2] -25.1% [at 17.1 µM, percent relative to cAMP agonist control] | Potency [3] | activity change, negative = inhibition [4] 31% [at 30.8 µM] | activation [5] 19.8% [at 30.8 µM]

O=C(c1ccco1)N1CCN(c2cc(=O)n(C3CCCCC3)c(=O)[nH]2)CC1
inactive: Potency [1] | Potency [2] | Potency [3] | Potency [4] | Potency [5]

O=c1oc2ccc(Cl)cc2nc1/C=C(\O)c1cccs1
inactive: Potency [1] | activation [2] 14.5% [at 17.1 µM, percent relative to cAMP agonist control] | Potency [3] | activity change, negative = inhibition [4] 7.64% [at 30.8 µM] | activation [5] 11.4% [at 30.8 µM]

CN1/C(=C/C=C(C#N)C#N)C(C)(C)c2ccccc21
inactive: Potency [1] | activation [2] -11.9% [at 17.1 µM, percent relative to cAMP agonist control] | Potency [3] | activity change, negative = inhibition [4] 214% [at 30.8 µM] | activation [5] -347% [at 30.8 µM]

CCOC(=O)c1sc2nc3c(SCC(=O)O)cc(C(=O)c4cc(F)ccc4O)cn3c(=O)c2c1C
inactive: Potency [2] | Potency [3] | Potency [4] | Potency [5]
active: Potency [1] 9.53 µM

CC1=Nc2ccccc2/C1=C\c1nc(-c2ccccc2)oc1O
inactive: Potency [1] | activation [2] 7.61% [at 17.1 µM, percent relative to cAMP agonist control] | Potency [3] | activity change, negative = inhibition [4] -10.6% [at 30.8 µM] | activation [5] 18.1% [at 30.8 µM]

O=C(c1cccs1)N(Cc1cccnc1)c1nc2c(Cl)cccc2s1
inactive: Potency [1] | Potency [2] | Potency [3] | Potency [4]

O=C(O)c1cccc(-c2ccc(/C=c3/sc4nc5ccccc5n4c3=O)o2)c1
inactive: Potency [1] | Potency [2] | Potency [3] | Potency [4] | Potency [5]

COc1ccccc1CNc1cc(C)nc2nc(-c3ccc(C)cc3)nn12
inactive: Potency [1] | Potency [2] | Potency [3] | Potency [4] | Potency [5]

O=c1oc2cc(O)ccc2cc1-c1nc2c(s1)CCc1ccccc1-2
active: Potency [2] 100 µM
inactive: Potency [1] | Potency [3] | Potency [4] | Potency [5]

COc1ccc(NC2c3ccccc3C(=O)N2c2ccccn2)cc1Cl (stereo unspecified)
inactive: Potency [1] | Potency [2] | Potency [3] | Potency [4] | Potency [5]

CN(Cc1cccs1)c1nc(-c2cccnc2)nc2ccccc12
inactive: Potency [1] | activation [2] 12.1% [at 17.1 µM, percent relative to cAMP agonist control] | Potency [3] | activity change, negative = inhibition [4] -10.3% [at 30.8 µM] | activation [5] 51% [at 30.8 µM]

O=C1c2cccc3c(N4CCCCC4)ccc(c23)C(=O)N1c1ccc(O)cc1
active: Potency [2] 112 µM
inactive: Potency [1] | Potency [3] | Potency [4] | Potency [5]

O=C(/C=C/c1ccc(N2CCOCC2)cc1)c1ccccc1
inactive: Potency [1] | Potency [2] | Potency [3] | Potency [4] | Potency [5]

O=C(Cn1ccc(=O)[nH]c1=O)c1ccc([N+](=O)[O-])o1
inactive: Potency [1] | activation [2] 15.2% [at 17.1 µM, percent relative to cAMP agonist control] | Potency [3] | activity change, negative = inhibition [4] -11.8% [at 30.8 µM] | activation [5] 18.6% [at 30.8 µM]

O=C(Cc1nc2ccccc2[nH]c1=O)c1ccccc1
inactive: Potency [1] | Potency [3] | Potency [4] | Potency [5]
active: Potency [2] 100 µM

Cc1ccc(S(=O)(=O)N2CCN(C(=O)c3ccc4c(c3)OCO4)CC2)cc1
inactive: Potency [1] | activation [2] 0.378% [at 17.1 µM, percent relative to cAMP agonist control] | Potency [3] | activity change, negative = inhibition [4] -2% [at 30.8 µM] | activation [5] 24.8% [at 30.8 µM]

O=C(c1ccccc1)c1ccc(O)cc1O
active: Potency [6] 5.8 µM
inactive: Potency [1] | activation [2] 17% [at 17.1 µM, percent relative to cAMP agonist control] | Potency [3] | activity change, negative = inhibition [4] -16.9% [at 30.8 µM] | activation [5] 6.44% [at 30.8 µM]

N#CC1=C(N)OC2=C(CC/C2=C\c2ccccc2)C1c1ccccc1 (stereo unspecified)
inactive: Potency [1] | Potency [3] | Potency [4] | Potency [5]
active: Potency [2] 112 µM

COc1ccc2oc(C)c(C(=O)c3ccccc3)c2c1
inactive: Potency [1] | activation [2] 5.91% [at 17.1 µM, percent relative to cAMP agonist control] | Potency [3] | activity change, negative = inhibition [4] 1.7% [at 30.8 µM] | activation [5] 7.36% [at 30.8 µM]

COc1ccc(CN(C(=O)c2cccs2)c2ccccc2)cc1
inactive: Potency [1] | activation [2] 16.8% [at 17.1 µM, percent relative to cAMP agonist control] | Potency [3] | activity change, negative = inhibition [4] -5.93% [at 30.8 µM] | activation [5] 12% [at 30.8 µM]

Cn1nc(-c2ccccc2)c2nc3ccccc3nc21
active: Potency [6] 16.3 µM | Potency [2] 100 µM | Potency [3] 75.7 µM
inactive: Potency [1] | Potency [4] | Potency [5]

COc1cc(C2CC(=O)Oc3cc(C)cc(C)c32)cc(OC)c1OC (stereo unspecified)
inactive: Potency [1] | Potency [2] | Potency [4] | Potency [5]
active: Potency [3] 1.51 µM

CCN(CC)C(=O)c1ccc(/C=C/c2c[nH]c3ccccc23)[n+](C)c1
active: Potency [5] 15.8 µM
inactive: Potency [1] | activation [2] 6.96% [at 17.1 µM, percent relative to cAMP agonist control] | Potency [3] | activity change, negative = inhibition [4] 70% [at 30.8 µM]

COC(=O)c1c(NC(=O)c2ccc(S(=O)(=O)N(C)C3CCCCC3)cc2)sc2c1CCN(C)C2
active: Potency [5] 89.1 µM
inactive: Potency [1] | Potency [2] | Potency [3] | Potency [4]

O=[N+]([O-])c1ccc(N(c2ccccc2)c2ccccc2)cc1
inactive: Potency [1] | activation [2] 3.9% [at 17.1 µM, percent relative to cAMP agonist control] | Potency [3] | activity change, negative = inhibition [4] -24.8% [at 30.8 µM] | activation [5] 15.8% [at 30.8 µM]

N#CC(Sc1ccccn1)c1ccc(Cl)cc1Cl (stereo unspecified)
inactive: Potency [1] | Potency [2] | Potency [3] | Potency [4] | Potency [5]

O=C(N/N=C/c1cccnc1)c1cc(-c2ccccc2OCc2ccccc2)n[nH]1
active: Potency [2] 89.1 µM | Potency [5] 25.1 µM
inactive: Potency [1] | Potency [3] | Potency [4]

COc1cc(/C=C(\C#N)c2nc3ccccc3o2)ccc1O
inactive: Potency [1] | activation [2] 7.08% [at 17.1 µM, percent relative to cAMP agonist control] | Potency [3] | activity change, negative = inhibition [4] 3.99% [at 30.8 µM] | activation [5] 23.5% [at 30.8 µM]

Cc1ccc2[nH]cc(/C=C/c3cc[n+](C)cc3)c2c1
active: Potency [2] 112 µM | Potency [5] 56.2 µM
inactive: Potency [1] | Potency [3] | Potency [4]

Cc1n[nH]c(C)c1N1C(=O)c2cccc3c(N4CCCCCC4)ccc(c23)C1=O
inactive: Potency [1] | Potency [3] | Potency [4]
active: Potency [6] 20.6 µM | Potency [2] 112 µM | Potency [5] 12.6 µM
